Screening results: PubChem, Sanford-Burnham Center for Chemical Genomics
CRFR2-BP antag: antagonists of CRF-BP/CRF-R2 complex, primary screen, cell-based, HEK293, calcium dye fluorescence, uHTS | AID 588475, 2011 | actives 0.59% (n = 350,000) | CRF-induced calcium fluorescence | inhibition, % at 11.8 µM;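 active = inhibition of the ligand-induced calcium signal above about 50% at the single tested concentration, limit read from the data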
CRFBP-R2 agonist: agonists of CRF-BP/CRF-R2 complex, primary screen, cell-based, HEK293, calcium dye fluorescence, uHTS. CRF-binding protein / CRF receptor 2 complex (human). calcium dye fluorescence (FLIPR); percent of saturating CRF peptide response. activation, % at 13.2 µM. AID 588473, 2011. actives 0.46% (n = 350,000);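 active = activation of at least 50%, plus an integration ratio under a set limit after plate pattern correction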;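 note: plate controls were neutral control wells without compound for no effect and CRF at EC100 for full effect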
FAS-TE inh: FAS thioesterase domain inhibitors, primary screen, biochemical, fluorescence intensity, uHTS; Fatty acid synthase (Homo sapiens), P49327; recombinant FAS-TE, OMFH fluorogenic substrate, fluorescence endpoint; inhibition, % at 15 µM; actives 0.67% (n = 360,000);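 active = compounds whose normalised, plate-corrected inhibition of enzyme fluorescence in the single-dose primary screen is 50% or more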;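 note: 0% = DMSO with enzyme and 100% = substrate without enzyme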
H9c2 protect: cardioprotection against H2O2-induced cell death, primary screen, uHTS, H9c2 cells, ATPLite luminescence; H9c2 cardiomyocytes, H2O2 injury protection, 2 h; AID 588492, 2011; actives 0.63% (n = 360,000); protection from H2O2 cell death, % at 20 µM;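 active = compounds giving at least 50% protection of heart cells from peroxide-induced death in the single-dose screen, raw or plate-pattern-corrected value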;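 note: 0% = DMSO wells with peroxide and 100% = DMSO wells without peroxide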
aDG glyco act: activators of alpha-DG glycosylation, primary screen, uHTS, Pro5-aDG cells, AlphaScreen; actives 0.22% (n = 360,000); activation, % at 10 µM; AID 624168, 2012; alpha-DG glycosylation AlphaScreen (IIH6); 0% Pro5, 100% B10-LARGE cell signal;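 active = activation of at least 8% versus controls, or a plate z-score of at least 8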;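 note: Pro5 are CHO cells carrying HIG-tagged alpha-DG that lacks glycosylation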
PfG6PD inh: PfG6PD enzyme inhibitors, primary screen, biochemical, fluorescence intensity, uHTS; glucose-6-phosphate dehydrogenase-6-phosphogluconolactonase (Plasmodium falciparum 3D7); PfGluPho enzyme, NADPH resazurin-diaphorase fluorescence; inhibition, % at 20 µM; actives 0.78% (n = 350,000); AID 504690, 2011;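 active = inhibition reaching at least a set limit at 20 µM in the primary screen, cut at about 59% in these data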;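 note: 0% = DMSO wells with substrate and 100% = DMSO wells lacking glucose-6-phosphate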
PfG6PD confirm: PfG6PD inhibitors, hit retest, confirmation, biochemical, fluorescence intensity, single concentration; shares compounds with PfG6PD inh; recombinant PfGluPho, NADPH-diaphorase-resazurin fluorescence; inhibition, % at 20 µM; AID 504753, 2011; actives 34% (n = 2,400);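 active = inhibition of at least 50% at 20 µM in any single replicate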;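 note: 0% = DMSO with substrate and 100% = DMSO lacking glucose-6-phosphate substrate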
Diaphorase 10uM: diaphorase inhibitors and chemical oxidizers, confirmation, counter-screen for P. falciparum G6PD inhibitor project, biochemical, fluorescence intensity, 10 µM NADPH. inhibition, % at 20 µM. shares compounds with PfG6PD inh. AID 504862, 2011. diaphorase-coupled resazurin reduction, NADPH 10 uM. actives 39% (n = 820);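 active = average inhibition reaching 50% or more with the compound at 20 µM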;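 note: resorufin red fluorescence formed as diaphorase reduces resazurin using NADPH; 0% = DMSO with enzyme and 100% = DMSO without enzyme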
Diaphorase 30uM: diaphorase inhibitors and chemical oxidizers, confirmation, counter-screen for P. falciparum G6PD inhibitor project, biochemical, fluorescence intensity, 30 µM NADPH; Diaphorase/resazurin coupled assay, resorufin fluorescence; inhibition, % at 20 µM; actives 29% (n = 820); shares compounds with PfG6PD inh;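 active = inhibition averaging 50% or more, tested at 20 µM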;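 note: 0% = DMSO with enzyme and 100% = DMSO wells lacking diaphorase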
Numbers without * were called inactive; / = no result shown. An excerpt weighted towards active compounds, which were near 3.2% of everything screened.

SMILES	CRFR2-BP antag	CRFBP-R2 agonist	FAS-TE inh	H9c2 protect	aDG glyco act	PfG6PD inh	PfG6PD confirm	others
O=C1N/C(=N\c2ccccn2)SC1Cc1ccccc1Cl (stereo unspecified)	-12	3	-6	-4	0	-12	/
O=C1Nc2ccc(S(=O)(=O)NCc3ccco3)c3cccc1c23	4	-2	-10	5	1	63*	44
COc1cc(C2CC(=O)N3CN(Cc4ccco4)CSC3=C2C#N)ccc1OCc1ccccc1 (stereo unspecified)	26	-1	-5	-6	1	60*	4
COc1cccc(CN2CCNC(=O)C2CC(=O)NCCCN2CCCC2=O)c1 (stereo unspecified)	-9	4	-6	0	0	-4	/
CC1=NOC(=O)/C1=C\c1ccc(-c2ccc(Cl)c(C(=O)O)c2)o1	-15	17	-4	3	0	12	/
Cc1ccc(C(=O)Nc2nnc(S(=O)(=O)N3CCC(C)CC3)s2)cc1	2	-1	-1	-8	0	84*	50*	Diaphorase 10uM=33;Diaphorase 30uM=38
CC1(C)CC(=O)C2=C(C1)OC(/N=C/N1CCOCC1)=C(C#N)C2c1ccccc1 (stereo unspecified)	-2	-1	-8	23	0	-18	/
CC1CCc2c(nc3sc4c(c3c2N)CCCC4)C1 (stereo unspecified)	-11	7	2	-12	2	95*	57*	Diaphorase 10uM=51*;Diaphorase 30uM=41
Cn1c2ccccc2c2ccc3c(c21)C(=O)C=CC3=O	-43	1	18	-19	0	81*	53*	Diaphorase 10uM=-40;Diaphorase 30uM=-7
CN1CCn2cnc(C(=O)N3CCN(c4ccccc4)CC3)c2C1=O	-1	0	-7	0	0	11	/
O=C(COC(=O)/C=C/c1ccc(OC(F)F)cc1)NC1CCCCCC1	8	2	-2	-2	0	2	/
Oc1ccc(C=NNc2ccccn2)c(O)c1	-26	-1	-5	0	2	61*	45
CN1CCc2c(sc(/N=C/c3c[nH]c4ccccc34)c2C(N)=O)C1	10	7	-18	2	0	67*	-2
CCCNC(=O)C1(C)CCN(C(=O)c2ccc3snnc3c2)C1 (stereo unspecified)	/	/	-2	2	0	/	/
COC(=O)c1sc(NC(=S)NNC(=O)c2c(Br)c(C)nn2C)c(C(=O)OC)c1C	14	6	7	-10	0	61*	38
CC(=O)Nc1sc(N/N=C/c2ccc(C)cc2)nc1-c1ccc(C)cc1	-21	-5	-2	-3	0	13	/
Cc1cc(C)nc(NNS(=O)(=O)c2ccc(Cl)cc2)n1	-4	-1	-4	3	0	59*	13
Nn1cnnc1N/N=C/c1ccc(Cl)c([N+](=O)[O-])c1	-6	0	10	-2	0	73*	63*	Diaphorase 10uM=82*;Diaphorase 30uM=74*
OC[C@H]1O[C@H](OC[C@H]2OC(O)[C@H](O)[C@@H](O)[C@@H]2O)[C@H](O)[C@@H](O)[C@@H]1O (stereo partly specified)	7	-2	-7	6	0	6	/
O=C1Nc2ccccc2C(=O)C1(Cl)Cc1ccccc1 (stereo unspecified)	14	0	4	52*	0	70*	66*	Diaphorase 10uM=-2;Diaphorase 30uM=-6
CCn1c(NC(=O)c2ccc(C)cc2)c2ccccc2nc1=O	4	0	-8	11	0	72*	36
CCOc1ccccc1C(=O)Nc1ccc(S(=O)(=O)Nc2nccc(C)n2)cc1	-2	0	-1	6	0	73*	14
O=C(c1ccco1)N1CCN(c2ccc(N3CCCCC3)nn2)CC1	2	-2	-4	-6	0	19	/
C(=C\c1ccco1)/c1ccc2ccccc2n1	2	1	-3	0	0	66*	10
Cc1ccc(-c2nn(-c3ccccc3)cc2C=O)o1	4	-1	8	-16	1	20	/
SMILES	CRFR2-BP antag	CRFBP-R2 agonist	FAS-TE inh	H9c2 protect	aDG glyco act	PfG6PD inh	PfG6PD confirm	others
COC(=O)c1ccccc1C(=O)c1ccc2c(c1)NC(=O)CO2	-3	0	-1	1	0	68*	35
COc1ccc(NC(=O)CN(C)C(=O)c2c(-c3c(F)cccc3Cl)noc2C)cc1	1	0	-6	-1	0	11	/
c1cncc(CNCc2ccco2)c1	5	-1	-7	-3	0	8	/
Cc1[nH]c(=S)c(C#N)c(C)c1CCC#N	24	4	-1	7	0	69*	51*	Diaphorase 10uM=11;Diaphorase 30uM=-3
O=C(Nc1ccc([N+](=O)[O-])cc1Cl)c1cc(Cl)ccc1O	87*	61*	31	-42	0	94*	51*	Diaphorase 10uM=41;Diaphorase 30uM=31
C[C@H](CO)N1C[C@H](C)[C@@H](CN(C)Cc2ccc(Oc3ccccc3)cc2)Oc2cc(Br)ccc2S1(=O)=O	19	1	18	-21	0	23	/
CN(C)CCN(C(=O)CN1C(=O)c2ccccc2C1=O)c1nc2cc3c(cc2s1)OCO3	-5	0	6	5	0	14	/
CC(C)(C)C1=Nn2c(nnc2-c2n[nH]c3c2CCC3)SC1	1	-1	-2	4	0	60*	12
COc1cc(CNc2ccc3[nH]c(=O)[nH]c3c2)cc(Cl)c1OCC(=O)NC(C)(C)C	-9	3	-9	11	0	83*	38
Brc1cccc(-c2nnc(SCc3nc4ccccc4[nH]3)o2)c1	-9	-2	2	-9	0	60*	13
Brc1cc2[nH]cnc2c2ccccc12	-9	1	-15	-5	0	59*	50*	Diaphorase 10uM=29;Diaphorase 30uM=28
Cn1ccc(NC(=O)c2ccc([N+](=O)[O-])cc2)n1	5	-2	-5	-7	0	-5	/
